Experimental data taken from the supplement of paper PMC4466140.

target: AgAbp1; experiment: SPOT peptide array binding signal intensity (averaged, normalized) (arbitrary units (background-subtracted, floor 0; scale differs between SH3 domains)); higher = stronger binding of the SH3 domain to the peptide
In short: (§1)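 Cellulose membranes carried synthetic 15-mer peptides with cysteines swapped for serines. These were incubated overnight at 4°C with 10 μg/ml of GST-fused SH3 domains from four yeast species in TBS-based blocking buffer. Binding signal, detected with anti-GST antibody and quantified in Genespotter, is the normalized, background-subtracted spot intensity averaged over replicates, in arbitrary units specific to each domain.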

| Binder | SPOT peptide array binding signal intensity |
| --- | --- |
| ISRRRLPVIMHRLKM | 138 |

target: AgBbc1; experiment: as above
In short: as §1

| Binder | SPOT peptide array binding signal intensity |
| --- | --- |
| ISRRRLPVIMHRLKM | 16.2 |

target: AgBem1-D1; experiment: as above
In short: as §1

| Binder | SPOT peptide array binding signal intensity |
| --- | --- |
| ISRRRLPVIMHRLKM | 66 |

target: AgBzz1-D1; experiment: as above
In short: as §1

| Binder | SPOT peptide array binding signal intensity |
| --- | --- |
| ISRRRLPVIMHRLKM | 49.5 |

target: AgBzz1-D2; experiment: as above
In short: as §1

| Binder | SPOT peptide array binding signal intensity |
| --- | --- |
| ISRRRLPVIMHRLKM | 14 |

target: AgCyk3; experiment: as above
In short: as §1

| Binder | SPOT peptide array binding signal intensity |
| --- | --- |
| ISRRRLPVIMHRLKM | 1 |

target: AgFus1; experiment: as above
In short: as §1

| Binder | SPOT peptide array binding signal intensity |
| --- | --- |
| ISRRRLPVIMHRLKM | 423 |

target: AgHof1; experiment: as above
In short: as §1

| Binder | SPOT peptide array binding signal intensity |
| --- | --- |
| ISRRRLPVIMHRLKM | 6.5 |

target: AgHse1; experiment: as above
In short: as §1

| Binder | SPOT peptide array binding signal intensity |
| --- | --- |
| ISRRRLPVIMHRLKM | 1310 |

target: AgLsb1; experiment: as above
In short: as §1

| Binder | SPOT peptide array binding signal intensity |
| --- | --- |
| ISRRRLPVIMHRLKM | 2.75 |

target: AgLsb4; experiment: as above
In short: as §1

| Binder | SPOT peptide array binding signal intensity |
| --- | --- |
| ISRRRLPVIMHRLKM | 40 |

target: AgMyo5; experiment: as above
In short: as §1

| Binder | SPOT peptide array binding signal intensity |
| --- | --- |
| ISRRRLPVIMHRLKM | 0.25 |

target: AgNbp2; experiment: as above
In short: as §1

| Binder | SPOT peptide array binding signal intensity |
| --- | --- |
| ISRRRLPVIMHRLKM | 303 |

target: AgRvs167; experiment: as above
In short: as §1

| Binder | SPOT peptide array binding signal intensity |
| --- | --- |
| ISRRRLPVIMHRLKM | 16.5 |

target: AgSho1; experiment: as above
In short: as §1

| Binder | SPOT peptide array binding signal intensity |
| --- | --- |
| ISRRRLPVIMHRLKM | 240 |

target: AgSla1-D1-D2; experiment: as above
In short: as §1

| Binder | SPOT peptide array binding signal intensity |
| --- | --- |
| ISRRRLPVIMHRLKM | 158 |

target: AgSla1-D3; experiment: as above
In short: as §1

| Binder | SPOT peptide array binding signal intensity |
| --- | --- |
| ISRRRLPVIMHRLKM | 9.5 |

target: CaAbp1-D1; experiment: as above
In short: as §1

| Binder | SPOT peptide array binding signal intensity |
| --- | --- |
| ISRRRLPVIMHRLKM | 617 |

target: CaAbp1-D2; experiment: as above
In short: as §1

| Binder | SPOT peptide array binding signal intensity |
| --- | --- |
| ISRRRLPVIMHRLKM | 645 |

target: CaBbc1; experiment: as above
In short: as §1

| Binder | SPOT peptide array binding signal intensity |
| --- | --- |
| ISRRRLPVIMHRLKM | 142 |

target: CaBem1-D1; experiment: as above
In short: as §1

| Binder | SPOT peptide array binding signal intensity |
| --- | --- |
| ISRRRLPVIMHRLKM | 102 |

target: CaBzz1-D1; experiment: as above
In short: as §1

| Binder | SPOT peptide array binding signal intensity |
| --- | --- |
| ISRRRLPVIMHRLKM | 49 |

target: CaBzz1-D2; experiment: as above
In short: as §1

| Binder | SPOT peptide array binding signal intensity |
| --- | --- |
| ISRRRLPVIMHRLKM | 42.5 |

target: CaCyk3; experiment: as above
In short: as §1

| Binder | SPOT peptide array binding signal intensity |
| --- | --- |
| ISRRRLPVIMHRLKM | 36 |

target: CaFus1; experiment: as above
In short: as §1

| Binder | SPOT peptide array binding signal intensity |
| --- | --- |
| ISRRRLPVIMHRLKM | 542 |

target: CaHof1; experiment: as above
In short: as §1

| Binder | SPOT peptide array binding signal intensity |
| --- | --- |
| ISRRRLPVIMHRLKM | 1 |

target: CaHse1; experiment: as above
In short: as §1

| Binder | SPOT peptide array binding signal intensity |
| --- | --- |
| ISRRRLPVIMHRLKM | 61 |

target: CaLsb1; experiment: as above
In short: as §1

| Binder | SPOT peptide array binding signal intensity |
| --- | --- |
| ISRRRLPVIMHRLKM | ≤ 0 |

target: CaLsb4; experiment: as above
In short: as §1

| Binder | SPOT peptide array binding signal intensity |
| --- | --- |
| ISRRRLPVIMHRLKM | 177 |

target: CaMyo5; experiment: as above
In short: as §1

| Binder | SPOT peptide array binding signal intensity |
| --- | --- |
| ISRRRLPVIMHRLKM | 0.5 |

target: CaNbp2; experiment: as above
In short: as §1

| Binder | SPOT peptide array binding signal intensity |
| --- | --- |
| ISRRRLPVIMHRLKM | 812 |

target: CaRvs167; experiment: as above
In short: as §1

| Binder | SPOT peptide array binding signal intensity |
| --- | --- |
| ISRRRLPVIMHRLKM | 42.3 |

target: CaRvs167-3; experiment: as above
In short: as §1

| Binder | SPOT peptide array binding signal intensity |
| --- | --- |
| ISRRRLPVIMHRLKM | 153 |

target: CaSho1; experiment: as above
In short: as §1

| Binder | SPOT peptide array binding signal intensity |
| --- | --- |
| ISRRRLPVIMHRLKM | 738 |

target: CaSla1-D1-D2; experiment: as above
In short: as §1

| Binder | SPOT peptide array binding signal intensity |
| --- | --- |
| ISRRRLPVIMHRLKM | 386 |

target: CaSla1-D3; experiment: as above
In short: as §1

| Binder | SPOT peptide array binding signal intensity |
| --- | --- |
| ISRRRLPVIMHRLKM | 99.8 |

target: ScAbp1; experiment: as above
In short: as §1

| Binder | SPOT peptide array binding signal intensity |
| --- | --- |
| ISRRRLPVIMHRLKM | 150 |

target: ScBbc1; experiment: as above
In short: as §1

| Binder | SPOT peptide array binding signal intensity |
| --- | --- |
| ISRRRLPVIMHRLKM | 10.5 |

target: ScBem1-D1; experiment: as above
In short: as §1

| Binder | SPOT peptide array binding signal intensity |
| --- | --- |
| ISRRRLPVIMHRLKM | 23 |

target: ScBzz1-D1; experiment: as above
In short: as §1

| Binder | SPOT peptide array binding signal intensity |
| --- | --- |
| ISRRRLPVIMHRLKM | 8.5 |

target: ScBzz1-D2; experiment: as above
In short: as §1

| Binder | SPOT peptide array binding signal intensity |
| --- | --- |
| ISRRRLPVIMHRLKM | 9 |

target: ScCyk3; experiment: as above
In short: as §1

| Binder | SPOT peptide array binding signal intensity |
| --- | --- |
| ISRRRLPVIMHRLKM | 49 |

target: ScFus1; experiment: as above
In short: as §1

| Binder | SPOT peptide array binding signal intensity |
| --- | --- |
| ISRRRLPVIMHRLKM | 516 |

target: ScHof1; experiment: as above
In short: as §1

| Binder | SPOT peptide array binding signal intensity |
| --- | --- |
| ISRRRLPVIMHRLKM | 1 |

target: ScHse1; experiment: as above
In short: as §1

| Binder | SPOT peptide array binding signal intensity |
| --- | --- |
| ISRRRLPVIMHRLKM | 1390 |

target: ScLsb1; experiment: as above
In short: as §1

| Binder | SPOT peptide array binding signal intensity |
| --- | --- |
| ISRRRLPVIMHRLKM | 32.5 |

target: ScLsb2; experiment: as above
In short: as §1

| Binder | SPOT peptide array binding signal intensity |
| --- | --- |
| ISRRRLPVIMHRLKM | 2 |

target: ScLsb3; experiment: as above
In short: as §1

| Binder | SPOT peptide array binding signal intensity |
| --- | --- |
| ISRRRLPVIMHRLKM | 1300 |

target: ScLsb4; experiment: as above
In short: as §1

| Binder | SPOT peptide array binding signal intensity |
| --- | --- |
| ISRRRLPVIMHRLKM | 42 |

target: ScMyo3; experiment: as above
In short: as §1

| Binder | SPOT peptide array binding signal intensity |
| --- | --- |
| ISRRRLPVIMHRLKM | ≤ 0 |

target: ScMyo5; experiment: as above
In short: as §1

| Binder | SPOT peptide array binding signal intensity |
| --- | --- |
| ISRRRLPVIMHRLKM | ≤ 0 |

target: ScNbp2; experiment: as above
In short: as §1

| Binder | SPOT peptide array binding signal intensity |
| --- | --- |
| ISRRRLPVIMHRLKM | 485 |

target: ScPex13; experiment: as above
In short: as §1

| Binder | SPOT peptide array binding signal intensity |
| --- | --- |
| ISRRRLPVIMHRLKM | 18 |

target: ScRvs167; experiment: as above
In short: as §1

| Binder | SPOT peptide array binding signal intensity |
| --- | --- |
| ISRRRLPVIMHRLKM | 216 |

target: ScSho1; experiment: as above
In short: as §1

| Binder | SPOT peptide array binding signal intensity |
| --- | --- |
| ISRRRLPVIMHRLKM | 1520 |

target: ScSla1-D1-D2; experiment: as above
In short: as §1

| Binder | SPOT peptide array binding signal intensity |
| --- | --- |
| ISRRRLPVIMHRLKM | 222 |

target: ScSla1-D3; experiment: as above
In short: as §1

| Binder | SPOT peptide array binding signal intensity |
| --- | --- |
| ISRRRLPVIMHRLKM | 70.5 |

target: SpAbp1-D1; experiment: as above
In short: as §1

| Binder | SPOT peptide array binding signal intensity |
| --- | --- |
| ISRRRLPVIMHRLKM | 714 |

target: SpBbc1; experiment: as above
In short: as §1

| Binder | SPOT peptide array binding signal intensity |
| --- | --- |
| ISRRRLPVIMHRLKM | 0.5 |

target: SpBzz1-D1; experiment: as above
In short: as §1

| Binder | SPOT peptide array binding signal intensity |
| --- | --- |
| ISRRRLPVIMHRLKM | 124 |
